Hit rate of the full screen: of about 330,000 compounds, about 5,800 (1.8%) were called active.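 The calls were made as follows: active = inhibition above about 50% at the single tested dose (limit read from the data); inactive = the rest.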 The full list was thinned out, with actives kept by preference.
The compounds below were run against Sentrin-specific protease 6 (Homo sapiens) (UniProt Q9GZR1) (assay: SENP6 protease inhibitors, primary screen, biochemical, luminescence, uHTS (AID 2599;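 also: plate controls were DMSO wells with enzyme for no effect and DMSO wells lacking enzyme for full effect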)). Details: Recombinant SENP6 catalytic domain, aminoluciferin luminescence; at 10 µM; hits give high values.
Sequence of Sentrin-specific protease 6 (Homo sapiens) (Q9GZR1 628-1112 limits assumed): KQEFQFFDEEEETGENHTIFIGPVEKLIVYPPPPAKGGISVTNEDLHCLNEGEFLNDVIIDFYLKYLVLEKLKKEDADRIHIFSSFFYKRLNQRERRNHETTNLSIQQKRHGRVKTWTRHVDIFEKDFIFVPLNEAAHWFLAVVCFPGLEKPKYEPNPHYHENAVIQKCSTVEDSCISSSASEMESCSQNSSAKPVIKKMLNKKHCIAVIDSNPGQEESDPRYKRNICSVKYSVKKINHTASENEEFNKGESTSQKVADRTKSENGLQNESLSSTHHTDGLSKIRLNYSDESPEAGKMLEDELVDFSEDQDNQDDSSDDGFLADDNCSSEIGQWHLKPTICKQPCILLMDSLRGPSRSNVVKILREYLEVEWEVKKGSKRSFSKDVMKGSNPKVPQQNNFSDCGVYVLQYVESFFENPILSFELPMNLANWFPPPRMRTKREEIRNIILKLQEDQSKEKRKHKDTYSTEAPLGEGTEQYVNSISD

| SMILES | inhibition |
| --- | --- |
| O=C(Nc1ccccc1Cc1ccccc1)c1ccc2c(c1)SC1=NS(=O)(=O)CCN12 | -1.13% (inactive) |
| CCOC(=O)CSc1nnc(-c2cccc(Br)c2)o1 | -8.5% (inactive) |
| COc1ccc(/C=C2\SC(=O)N(CCC(=O)NC3CCS(=O)(=O)C3)C2=O)cc1 (stereo not given) | 12.7% (inactive) |
| COc1ccc(CCNC(=O)CCNS(=O)(=O)c2cc(Br)cnc2N)cc1OC | -5.77% (inactive) |
| Cc1oc2c(c1C(=O)N1CCOCC1)C(=O)c1ccccc1C2=O | 68.9% (active) |
| Cc1nc2nc(CSc3nc4ccccc4s3)cc(=O)n2[nH]1 | -34.9% (inactive) |
| O=S(=O)(NC1CCCCC1)c1ccc(F)c2ccccc12 | -13.8% (inactive) |
| O=C(COc1ccccc1)N1CCN=C1SCc1cccc(F)c1 | -16.4% (inactive) |
| Clc1ccc(-c2cc(-c3ccccn3)on2)c(Cl)c1 | 95.1% (active) |
| Cn1cccc1C(=O)OCC(=O)c1ccc(Br)s1 | 80.6% (active) |
| NC1=NN(c2cccc(C(=O)O)c2)C(=O)C1 | 3.51% (inactive) |
| CCCCCC(O)c1cccc(OCc2ccc3ccccc3n2)c1 (stereo not given) | 23% (inactive) |
| CCCc1ccc(-c2c(C)sc(NC(=O)c3ccnn3C)c2C#N)cc1 | -0.479% (inactive) |
| COc1cc(/C=N/Nc2nc3ccccc3s2)ccc1O | 85.4% (active) |
| Nn1c(Cc2cccc3ccccc23)nnc1SCC(=O)N1CC(=O)Nc2ccccc21 | -14.3% (inactive) |
| O=C(Nc1ccc(C(=O)O)c(O)c1)c1ccccc1 | 83.4% (active) |
| Cc1ccn(-c2cccc(-n3ccc(C)n3)n2)n1 | -0.107% (inactive) |
| COc1ccc(-c2sc3ccccc3c2-c2ccc(OCCN3CCOCC3)cc2)cc1 | -11.4% (inactive) |
| Cc1ccc(CN2CC(C(=O)NNC(=O)Cn3ccc(C(F)(F)F)n3)CC2=O)cc1 (stereo not given) | -0.795% (inactive) |
| Cc1cccc(C)c1Nc1nnc(SCC(=O)Nc2sccc2C#N)s1 | 22.6% (inactive) |
| N#CCCN(C(=O)COC(=O)c1ccc2c(c1)OCCO2)c1ccccc1 | 6.71% (inactive) |
| O=C(NN=Cc1ccc(N2CCOCC2)cc1)c1cc2ccccc2cc1O | -12.9% (inactive) |
| Cc1cccc(C)c1NC(=O)CNC(=O)c1ccc2c(c1)OCCO2 | -7.93% (inactive) |
| CCOC(=O)N1CCN(C(=O)COc2ccc3oc4c(c3c2)CCCC4)CC1 | 1.75% (inactive) |
| O=[N+]([O-])c1ccc2nc(-c3ccccn3)[nH]c2c1 | 55.5% (active) |

| SMILES | inhibition |
| --- | --- |
| COc1ccccc1CCNC(=O)CSc1nnc2ccc(-c3cccnc3)nn12 | 17% (inactive) |
| Cc1cc(C(=O)Cn2cnc3cc([N+](=O)[O-])ccc3c2=O)c(C)n1CC1CCCO1 (stereo not given) | -13.2% (inactive) |
| CN(C)c1ccc(NC(=O)CN2C3CCCC2CC(NC(=O)c2ccccc2)C3)cc1 (stereo not given) | -8.69% (inactive) |
| COc1ccc(/C=N/OCc2ccccc2C#N)c(OC)c1 | -10.3% (inactive) |
| COc1ccc(C2C=C(c3ccc(Br)cc3)Nc3nc(NS(C)(=O)=O)nn32)cc1 (stereo not given) | 3.75% (inactive) |
| CC(C)CC(=O)N/C(N)=N/c1nc2ccccc2s1 | 29.7% (inactive) |
| O=c1/c(=C/c2ccc(CNS(=O)(=O)c3ccccc3)o2)sc2n1CCN=2 | 3.24% (inactive) |
| Clc1ccc2nc(CSc3ccccc3)cn2c1 | 72.1% (active) |
| Cc1ccc(N2C(=O)C(NC(=O)c3c(F)cccc3F)(C(F)(F)F)C3=C2CC(C)(C)CC3=O)cc1 (stereo not given) | -5.98% (inactive) |
| COc1ccc(-c2cn3ccsc3n2)cc1 | 64% (active) |
| COc1ccc(OC)c(S(=O)(=O)N2CCCC(C(=O)NCCc3ccccc3)C2)c1 (stereo not given) | -9.45% (inactive) |
| Cc1cc(C)c(S(=O)(=O)Nc2c(C)n(C)n(-c3ccccc3)c2=O)cc1[N+](=O)[O-] | -1.02% (inactive) |
| COc1ccc(S(=O)(=O)N2CCC(C(=O)NCCC(=O)NCc3cccc(OC)c3)CC2)cc1 | 0.176% (inactive) |
| CC(C)OCCCNC(=O)c1ccc(C2SCC(=O)N2Cc2ccco2)cc1 (stereo not given) | -6.37% (inactive) |
| CCn1c(=S)sc2c(=O)n(CC(=O)Nc3cccc(Br)c3)c(C)nc21 | 3.55% (inactive) |
| COc1ccccc1C(=O)Nn1cnnc1 | -21.9% (inactive) |
| O=Cc1ccc(Oc2cccc(C(F)(F)F)c2)nc1 | 7.02% (inactive) |
| COc1cc2c3c(c1)/C(=C1/SC(=S)NC1=O)C(=O)N3C(C)(C)C=C2C | 24.2% (inactive) |
| CCC(CO)Oc1cc(NC(=O)c2cccc(F)c2)c2ncn(C(C)C)c2c1 (stereo not given) | -22.5% (inactive) |
| COc1ccc(Br)cc1C(=O)NC(=S)Nc1cc(-c2nc3ccccc3[nH]2)ccc1C | 6.04% (inactive) |
| CCCC(=O)N(CCN1CCOCC1)c1nc2ccc(OCC)cc2s1 | -4.24% (inactive) |
| C/C=C/C=C/C(=O)O | -2.25% (inactive) |
| Cc1c(C(=O)NNC(=O)c2ccncc2)oc2ccccc12 | -3.56% (inactive) |
| Cc1ccc2c(c1)N(CC(=O)N(Cc1ccccn1)Cc1ccco1)C(=O)C(C(C)C)O2 (stereo not given) | -1.99% (inactive) |
| CN(C)/C=C(\C#N)C(=O)c1cccnc1Oc1cccc(F)c1 | -2.99% (inactive) |

| SMILES | inhibition |
| --- | --- |
| COc1ccccc1C(=O)Nc1ccc(NC(=O)c2ccco2)c(C)c1 | 66.3% (active) |
| CSC1=N/C(=C\C=C\c2cccs2)C(=O)S1 | 77.8% (active) |
| Cc1c(Cl)cccc1NC(=O)NCCCN1CCCC1=O | 2.62% (inactive) |
| COc1cc(NC(=O)CSc2ccc(-c3cccnc3)nn2)cc(OC)c1 | 4.11% (inactive) |
| CC1(C)Cc2c(sc3nc4n(c(=N)c23)CCCCC4)CO1 | -4.65% (inactive) |
| O=C(CSC(=S)N1CCOCC1)c1cc(Br)cc(Br)c1O | -12.1% (inactive) |
| O=C1c2ccccc2C(=O)N1CCC#Cc1ccc2cc(C3(O)CCCCC3)oc(=O)c2c1 | -5.78% (inactive) |
| S=c1[nH]c(-c2cccs2)cn1-c1ccccc1 | -4.29% (inactive) |
| Cc1cc(NC(=O)c2ccccc2C)no1 | -1.58% (inactive) |
| Nc1ccc(N=Nc2ccccc2Cl)c(N)n1 | 81.2% (active) |
| NC(N)=NCCCc1cn(CC(=O)N2CCNCC2)nn1 | -12% (inactive) |
| CCOC(=O)C(C)n1nc(-c2ccccc2)c2ccccc2c1=O (stereo not given) | 16.8% (inactive) |
| Cc1cc(NC(=O)COc2ccccc2C#N)no1 | 4.16% (inactive) |
| O=C(COc1ccc(Cl)cc1)NCc1nnc(SCC(=O)NCC2CCCO2)o1 (stereo not given) | -1.58% (inactive) |
| N/C(=N\OC(=O)c1ccc2c(c1)OCO2)c1ccc(Br)cc1 | 46% (inactive) |
| CC(C)n1c(COc2ccccc2)nc2ccccc21 | -4.84% (inactive) |
| Cc1ccc(S(=O)(=O)N2CCN(c3ccccc3)CC2)cc1C | 4.47% (inactive) |
| O=C(NCC(c1ccco1)N1CCc2ccccc2C1)c1ccccc1Cl (stereo not given) | -27.1% (inactive) |
| N/C(=N\OC(=O)CCC1CCCCC1)c1ccccn1 | 87.4% (active) |
| Cc1ccc(/C=N/NC(=O)c2cc3ccccc3cc2O)o1 | 73.7% (active) |
| CCn1cc(-c2cc(C(=O)O)on2)c(C)n1 | 15.3% (inactive) |
| CC(=O)Oc1ccc2c(c1)C(=O)c1ccccc1C2=O | 55% (active) |
| Cc1[nH]n(-c2ccc([N+](=O)[O-])cc2)c(=O)c1C=NCCN1CCN(C(=O)c2ccccc2F)CC1 | 87% (active) |
| CCc1ccc(NC(=O)CN2C(=O)CSC2=O)cc1 | 3.31% (inactive) |
| CS(=O)(=O)n1nc(-c2ccco2)nc1N | 12.1% (inactive) |

| SMILES | inhibition |
| --- | --- |
| COc1cccc(C(=O)NNC(=O)c2cccc(F)c2)c1 | 0.598% (inactive) |
| Cc1ccc(SCC(=O)Nc2ncc(C)s2)cc1 | -5.14% (inactive) |
| Cc1ccc(S(=O)(=O)N2CCN(c3ncnc4ccccc34)CC2)cc1 | -8.22% (inactive) |
| Cc1ccc(C)c(Cn2cnc3c(oc4ccccc43)c2=O)c1 | 9.24% (inactive) |
| O=C(c1cccc(S(=O)(=O)Nc2ccccc2Cl)c1)N1CCN(C(=O)c2ccco2)CC1 | 0.095% (inactive) |
| CCCN1CC=C2C(C#N)=C(N)C(C#N)(C#N)C(c3cc(OC)ccc3OC)C2C1 (stereo not given) | 0.193% (inactive) |
| CCOc1ccc(NC(=S)NC(=O)/C=C/c2ccc(OC)cc2)c([N+](=O)[O-])c1 | -2.86% (inactive) |
| COc1ccc(C(=O)Nc2ccc(F)cc2F)cc1 | 76.1% (active) |
| O=C(CN1CCN(c2cccc(Cl)c2)CC1)Nc1ccc(S(=O)(=O)N2CCOCC2)cc1 | 5.09% (inactive) |
| CCC1C(=O)c2ccccc2N(C)C1=O (stereo not given) | -9.28% (inactive) |
| Cc1ccc(N(C(=O)Cc2cccs2)C2C=CS(=O)(=O)C2)cc1Cl (stereo not given) | -12.7% (inactive) |
| CCOC(=O)/C(C#N)=C/c1ccc(N2CCN(Cc3ccccc3)CC2)cc1 | -1.35% (inactive) |
| O=S(=O)(c1cnccc1N1CCN(/N=C/c2ccc(Br)cc2)CC1)N1CCCCC1 | -13.3% (inactive) |
| COc1cc(NC(=O)COC(=O)c2ccc([N+](=O)[O-])s2)cc(OC)c1OC | 68.2% (active) |
| CCN(CC)c1ccc(C(=O)OCC(=O)c2ccco2)cc1 | -14.3% (inactive) |
| COc1ccc(OC)c(C(=O)c2ccc(Cl)cc2)c1 | 6.03% (inactive) |
| CSCCC(NC(=O)c1ccccc1)C(=O)N1CCN(Cc2ccc(Cl)cc2)CC1 (stereo not given) | -6.84% (inactive) |
| CN(C)c1ccc(-c2nnc(-c3cccnc3)o2)cc1 | 14.7% (inactive) |
| Clc1ccc(C2=CSC3=Nc4cccc5cccc(c45)N23)cc1 | 82.2% (active) |
| S=C(Nc1cccc(Br)c1)N1CCn2cccc2C1c1cccnc1 (stereo not given) | -5.73% (inactive) |
| COC(=O)c1cccc(C(=O)N2CCC(CCC(=O)NCc3ccc(F)cc3)CC2)c1 | 2.77% (inactive) |
| O=C(Nc1ccncc1)c1cc2ccccc2o1 | 63.5% (active) |
| O=C(Nn1cnc2ccccc2c1=O)c1ccccc1 | -4.91% (inactive) |
| COc1ccc(-c2oc3ncn(Cc4ccco4)c(=N)c3c2-c2ccc(OC)cc2)cc1 | -13.1% (inactive) |
| CSCC[C@H](NC(=O)N1CCn2c1nc1ccccc12)C(=O)NC1CCCCC1 | -2.54% (inactive) |
